These results are taken from PubChem BioAssay.

The structures appear in SMILES notation.

This assay is described as follows: compound effects on differentiated 3T3-L1 adipocyte viability – cell-based, 3T3-L1 adipocytes, calcein-AM fluorescence, 48 h, basal, profiling panel (AID 1163). Also: test concentration not given here. As to conditions: 3T3-L1 adipocytes viability, higher = more signal.
Take `COC(=O)[C@H](C)NC(=O)CCC1CC(OC(=O)NCc2cccc3ccccc23)CC2(CCCC(COC(=O)NCc3ccccc3)O2)O1` (stereo partly specified): the z-score is 0.2.

In the case of `O=C1CCCC=C1C(O)C1CCCCC1` (stereo unspecified), the z-score was -0.464.

With `COc1ccc(COC(=O)NN=C2C[C@@H](O)[C@@H](O)[C@@H]3[C@@H]4C(=O)N(Cc5ccccc5)C(=O)[C@@H]4CC[C@@H]23)cc1`, the z-score was -0.641.

On to `CO[C@H]1COC(=O)CC=C[C@H](C)[C@H](OC)COC(=O)[C@@H](C)NC(=O)CC=C[C@@H]1C`, for which the z-score was 0.269.

Turning to `CC(C)CON=C1[C@H]2CCn3c(=O)n(C)c(=O)n3[C@H]2[C@H](O)[C@@H]2O[C@H]12`, the z-score was 0.632.

As to `CCOC(=O)CCN1C(=O)[C@H]2[C@H]3[C@H](O)[C@H](O)CC(=NOCC=C(C)CCC=C(C)C)[C@@H]3CC[C@H]2C1=O`, the z-score was -0.218.

For the compound `CC[C@@H](c1ccccc1)n1c(=O)n2n(c1=O)[C@H]1[C@H](O)[C@@H]3O[C@@H]3C(=NOCc3ccccc3)[C@H]1CC2`, the z-score was 0.229.

For the compound `CC(CCN1CCCc2nc(C)c(C)cc21)=NO[C@@H](C)c1cn([C@H](CO)Cc2ccccc2)nn1`, the z-score is -0.189.

As for `COC(=O)[C@H](C)NC(=O)CCC1CC(OC(=O)NCCc2ccc(F)cc2)CC2(CCCC(COC(=O)NCC3CCCCC3)O2)O1` (stereo partly specified), the z-score is 0.851.

In the case of `CCOC(=O)[C@H](Cc1ccccc1)NC(=O)CCC1CC(OC(=O)NCc2ccc3c(c2)OCO3)CC2(CCCC(COC(=O)NCCCN3CCCC3=O)O2)O1` (stereo partly specified), the z-score was 0.484.

With `CC(CCC(=O)OC[C@H]1O[C@H](C#Cc2ccccc2)C=C[C@@H]1Oc1ccc(C)cc1)=NOC[C@@H](C)[C@H](OCc1ccccc1)C(C)C`, the z-score was 0.0487.

For `CCN1C(=O)[C@H]2[C@H]3[C@H](O)[C@H](O)CC(=NOC[C@@H](O)[C@H]4O[C@@H]5OC(C)(C)O[C@@H]5[C@H]4O)[C@@H]3CC[C@H]2C1=O`, the z-score was -0.532.

For the compound `CC(C)CON=C1C[C@@H](O)[C@@H](O)[C@@H]2[C@@H]3C(=O)N(Cc4ccc5c(c4)OCO5)C(=O)[C@@H]3CC[C@@H]12`, the z-score is -0.724.

Regarding `C=CC[C@@H]1C=C[C@H](ON=C2C[C@@H](O)[C@@H](O)[C@@H]3[C@@H]4C(=O)N(CC)C(=O)[C@@H]4CC[C@@H]23)[C@@H](CO)O1`, the z-score was 1.

Take `CO[C@H]1COC(=O)CCC[C@H](C)[C@H](OC)COC(=O)CC=C[C@@H]1C`: the z-score was -0.14.

As for `COc1ccc2c(c1)O[C@@H](c1cccc(C(F)(F)F)c1)[C@H](O)C2=O`, the z-score is -0.941.

Turning to `CC(CCN1CCCc2nc(C)c(C)cc21)=NOC[C@@H](O)COCc1ccco1`, the z-score is 0.827.

In the case of `CCN1C(=O)[C@H]2[C@H]3[C@H](O)[C@H](O)CC(=NO[C@@H]4O[C@H](CO)[C@@H](O)[C@H](O)[C@H]4O)[C@H]3CC[C@H]2C1=O`, the z-score is -0.158.

With `CCOC(=O)[C@H](CC(C)C)NC(=O)CCC1CC(OC(=O)NCc2ccc3c(c2)OCO3)CC2(CCCC(COC(=O)NCCOc3ccccc3)O2)O1` (stereo partly specified), the z-score is -0.36.

Turning to `O=C1C2=CC[C@H]3C(=O)N(c4ccc(F)cc4F)C(=O)[C@H]3[C@H]2[C@H](O)[C@@H]2O[C@H]12`, the z-score was -0.438.

For the compound `CC(=O)OC[C@H]1O[C@H](C#CCCc2ccccc2)C=C[C@@H]1OC(C)=O`, the z-score is 0.292.

In the case of `CC(C)=NOC(C)CN1CCCc2nc(C)c(C)cc21` (stereo unspecified), the z-score was -0.588.

`COC(=O)[C@H](C)NC(=O)CCC1CC(OC(=O)NCc2cccc3ccccc23)CC2(CCCC(COC(=O)NCCOc3ccccc3)O2)O1` (stereo partly specified): the z-score is 0.151.

Take `C[C@@H]1CC[C@@H](C(=O)O)N[C@H]1c1cccc(N2CCOCC2)c1`: the z-score is -0.219.

In the case of `COC(=O)[C@@H]1CC[C@H](C)[C@@H](c2ccc(Br)cc2)N1C[C@H](O)CN=[N+]=[N-]`, the z-score was 0.878.

Regarding `CCOC(=O)[C@H](Cc1ccccc1)NC(=O)CCC1CC(OC(=O)NCCc2ccc(F)cc2)CC2(CCCC(COC(=O)NCc3cccc(C(F)(F)F)c3)O2)O1` (stereo partly specified), the z-score is 0.15.

For the compound `COc1cccc([C@H]2Oc3ccc(OC)cc3C(=NOCC[C@@H]3C=C[C@H](OC(C)=O)[C@@H](COC(C)=O)O3)[C@@H]2O)c1`, the z-score is -0.542.

Consider `CC(=O)OC[C@H]1O[C@H](CC=NO[C@@H](C)c2cc(-c3c(C)cc(C)cc3C)no2)C=C[C@@H]1OC(C)=O`, for which the z-score is 0.318.

As for `CCOC(=O)NN=C1C[C@@H](O)[C@@H](O)[C@@H]2[C@@H]3C(=O)N(c4ccc(F)cc4F)C(=O)[C@@H]3CC[C@H]12`, the z-score is 1.01.

Regarding `O=C1[C@H]2[C@H]3[C@H](O)[C@H](O)CC(=NO[C@@H]4O[C@H](CO)[C@@H](O)[C@H](O)[C@H]4O)[C@H]3CC[C@H]2C(=O)N1C[C@@H]1CCCO1`, the z-score was -0.568.

Take `CCOC(=O)[C@H](Cc1ccccc1)NC(=O)CCC1CC(OC(=O)NCCc2ccc(F)cc2)CC2(CCCC(COC(=O)NCCC(C)C)O2)O1` (stereo partly specified): the z-score was -0.567.

As for `CO[C@H]1COC(=O)[C@H](C)COC(=O)[C@@H](OCc2ccccc2)C=C[C@@H]1C`, the z-score was 0.0582.

For `O=C1[C@H]2[C@H]3[C@H](O)[C@H](O)CC(=NOC[C@@H](O)COCc4ccco4)[C@@H]3CC[C@H]2C(=O)N1Cc1ccccc1`, the z-score is -0.886.

In the case of `CC(C)=CCCC(C)=CCON=C1C[C@@H](O)[C@@H](O)[C@@H]2[C@@H]3C(=O)N(Cc4ccc5c(c4)OCO5)C(=O)[C@@H]3CC[C@H]12`, the z-score was 0.0614.

As for `COC(=O)[C@H](C)NC(=O)CC=C[C@@H](C)[C@@H]1C=C[C@H](O)[C@@H](CO)O1`, the z-score was -0.586.

`COc1ccc(COC(=O)NN=C2C[C@@H](O)[C@@H](O)[C@@H]3[C@@H]4C(=O)N(C[C@@H]5CCCO5)C(=O)[C@@H]4CC[C@@H]23)cc1`: the z-score is -0.825.
